The source of these data is PubChem BioAssay (NCI).

Some test systems named below: NCI-H23 lung; NCI-H226 lung; NCI-H322M lung; HOP-62 NSCLC; NCI-H460 lung; NCI-H522 lung; A549/ATCC NSCLC; 786-0 renal; DU-145 prostate; MALME-3M melanoma; MDA-MB-231 breast; RXF 393 renal; SF-268 CNS; SF-295 CNS; SF-539 CNS; UACC-257 melanoma; M14 melanoma; HCT-15 colon; K-562 leukemia; COLO 205 colon.
Common to all, as to assay: NCI-60 one-dose screen, 48 h (100 = growth as untreated, 0 = no growth, -100 = all killed)
Settings in all cases: 10 µM unless noted

About 83,000 compounds went through this panel and 20% of them were active in at least one assay; those are over-represented in the sample as a whole.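 Results are percent growth after 48 hours of single-concentration exposure. 100 means growth as in untreated cells, lower positive values show inhibition; negative values down to -100 show cell death.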 Unmarked numbers belong to inactive results. Activity calls are given as the source filed them. Rule for the calls: active = growth percent below 10; inactive = the rest.

For the compound `O=C(Nc1ccccc1Cl)c1cnc2ccc(C3CCNCC3)cn12`, the growth is 95% in the assay with NCI-H23 lung; 65% with NCI-H226 lung; 23.1% in the assay with NCI-H322M lung; 58.3% with HOP-62 NSCLC; 86.4% in the assay on NCI-H460 lung; 2.54% (active) in the assay on NCI-H522 lung. The growth was 66.7% in the assay on A549/ATCC NSCLC; 52.8% in the assay with 786-0 renal; 56.7% in the assay on DU-145 prostate; 96.2% with MALME-3M melanoma; 61.3% in the assay with MDA-MB-231 breast; 36.5% with RXF 393 renal. In addition, the growth with SF-268 CNS was 60.7%; with SF-295 CNS, 70.7%; in the assay on SF-539 CNS, 47%; in the assay with UACC-257 melanoma, 82.5%; in the assay on M14 melanoma, 72.7%; in the assay with HCT-15 colon, 46.6%.

In the case of `COc1cc(C2NC(c3ccc(Cl)cc3)C(C)/C(=N/NC(N)=S)C2C)cc(OC)c1OC` (stereo not given), the growth is 92.6% in the assay on NCI-H23 lung; 85.9% with NCI-H226 lung; 97.7% in the assay with NCI-H322M lung; 99% in the assay on HOP-62 NSCLC; 100% with NCI-H460 lung; 65.6% in the assay with NCI-H522 lung. Moreover, the growth in the assay with A549/ATCC NSCLC is 94.9%; with 786-0 renal, 91.1%; in the assay with DU-145 prostate, 117%; with MALME-3M melanoma it was 73%; in the assay on MDA-MB-231 breast it was 101%; with RXF 393 renal it was 85.9%. For the same compound, the growth with SF-268 CNS was 101%; in the assay with SF-295 CNS, 117%; in the assay with SF-539 CNS, 88.8%; in the assay on UACC-257 melanoma, 103%; in the assay with M14 melanoma it was 92.7%; with HCT-15 colon, 81.9%.

On to `Cc1c(C(N)=O)sc2c1C(=O)N(Cc1ccccc1)C1=NN=C(c3ccc(Cl)cc3)CN12`, for which the growth was 58.9% with NCI-H23 lung; 73.9% in the assay on NCI-H226 lung; 38.1% in the assay with NCI-H322M lung; 66.3% in the assay on HOP-62 NSCLC; 28% with NCI-H460 lung; 67.1% with NCI-H522 lung. Also, the growth in the assay on A549/ATCC NSCLC is 46%; in the assay with 786-0 renal, 43%; in the assay with DU-145 prostate, 46.1%; with MALME-3M melanoma, 58.9%; in the assay with MDA-MB-231 breast, 37.3%; with RXF 393 renal, 51.3%. In addition, the growth in the assay with SF-268 CNS was 38.6%; with SF-295 CNS, 29.1%; in the assay with SF-539 CNS, 53.2%; with UACC-257 melanoma it was 59.8%; in the assay on M14 melanoma it was 41.5%; in the assay on HCT-15 colon, 22.6%.

With `COc1ccc(-c2cc(C(=O)Nc3nc4cc(C)c(C)cc4s3)nc3cc(-c4ccccc4)nn23)cc1OC`, the growth in the assay on NCI-H23 lung is 96%; in the assay with NCI-H226 lung, 113%; in the assay on NCI-H322M lung it was 119%; with HOP-62 NSCLC, 100%; in the assay with NCI-H460 lung, 112%; in the assay with NCI-H522 lung, 89%. For the same compound, the growth in the assay with A549/ATCC NSCLC was 94.5%; in the assay with 786-0 renal, 112%; in the assay with DU-145 prostate it was 121%; in the assay with K-562 leukemia it was 110%; with MALME-3M melanoma it was 101%; with MDA-MB-231 breast, 107%. The growth with RXF 393 renal is 112%; in the assay on SF-295 CNS, 112%; in the assay on SF-539 CNS it was 98.7%; in the assay with UACC-257 melanoma it was 93%; with M14 melanoma, 103%; in the assay on HCT-15 colon, 111%.

As to `COc1ccc2c(c1)nc(N)c1c3cc(C)c(C)cc3cn21`, the growth in the assay with NCI-H23 lung is 80.4%; in the assay on NCI-H226 lung, 86.8%; in the assay with NCI-H322M lung, 94%; with HOP-62 NSCLC it was 84.7%; in the assay on NCI-H460 lung, 48.4%; in the assay with NCI-H522 lung, 19.6%. In addition, the growth was 79.4% in the assay on A549/ATCC NSCLC; 91.2% in the assay on 786-0 renal; 76.5% with MALME-3M melanoma; 84.6% with MDA-MB-231 breast; 78.1% with RXF 393 renal; 75.6% in the assay on SF-268 CNS. Moreover, the growth is 64.3% with SF-295 CNS, 95.7% in the assay on SF-539 CNS, 83.7% in the assay with UACC-257 melanoma and 57.5% in the assay with M14 melanoma.

As to `CC(=O)c1ccc2c3c(n(C)c2c1)CCCC3`, the growth is 104% in the assay with NCI-H23 lung; 33% in the assay with NCI-H226 lung; 117% with NCI-H322M lung; 101% with HOP-62 NSCLC; 84.9% in the assay with NCI-H460 lung; 95.2% in the assay with NCI-H522 lung. The growth in the assay on A549/ATCC NSCLC was 106%; in the assay on 786-0 renal, 92.7%; in the assay with DU-145 prostate, 98.3%; with MALME-3M melanoma it was 118%; with MDA-MB-231 breast, 101%; with RXF 393 renal it was 112%. Further, the growth in the assay with SF-268 CNS was 101%; with SF-295 CNS, 97.7%; in the assay on SF-539 CNS it was 98%; in the assay with UACC-257 melanoma, 116%; in the assay on M14 melanoma it was 108%; in the assay on HCT-15 colon, 105%.

On to `NNC(=O)C1CC2c3ccccc3C1c1ccccc12` (stereo not given), for which the growth is 101% in the assay with NCI-H23 lung; 101% with NCI-H226 lung; 116% in the assay with NCI-H322M lung; 112% with HOP-62 NSCLC; 115% with NCI-H460 lung; 87% with NCI-H522 lung. Further, the growth is 113% with A549/ATCC NSCLC; 105% in the assay with 786-0 renal; 115% in the assay with DU-145 prostate; 123% with MALME-3M melanoma; 102% in the assay with MDA-MB-231 breast; 116% with RXF 393 renal. The growth with SF-268 CNS was 98.7%; in the assay on SF-295 CNS it was 105%; in the assay on SF-539 CNS, 99%; in the assay with UACC-257 melanoma, 118%; in the assay on M14 melanoma, 111%; in the assay on HCT-15 colon, 111%.

As for `O=C(Nc1ccc(Cl)cc1)Nc1ccc(Oc2nncc3ccccc23)cc1`, the growth in the assay with NCI-H23 lung was 0.498% (active); in the assay with NCI-H226 lung, -54.5% (active); in the assay with NCI-H322M lung, 60.9%; with HOP-62 NSCLC it was 12.9%; in the assay on NCI-H460 lung, 21.5%; in the assay on NCI-H522 lung, -46.3% (active). For the same compound, the growth in the assay with A549/ATCC NSCLC was 40%; in the assay on COLO 205 colon, 11.9%; with DU-145 prostate, 11.2%; in the assay on K-562 leukemia, 5.58% (active); in the assay with MALME-3M melanoma, 0.777% (active); in the assay on MDA-MB-231 breast it was -25.2% (active). Besides, the growth was -91.2% (active) in the assay on RXF 393 renal; 12.6% in the assay with SF-268 CNS; 40.7% in the assay with SF-295 CNS; -76.5% (active) in the assay on SF-539 CNS; 34.4% in the assay on UACC-257 melanoma; 7.3% (active) in the assay on M14 melanoma. For the same compound, in the assay with HCT-15 colon, the growth is 2.76% (active).

On to `Cn1cc(-c2csc(-c3c[nH]c4ncccc34)n2)c2cc(Br)cnc21`, for which the growth in the assay with NCI-H23 lung is 31.6%; in the assay with NCI-H226 lung, 49%; in the assay on NCI-H322M lung, 59.9%; with HOP-62 NSCLC, -19.7% (active); in the assay with NCI-H460 lung, 7.22% (active); in the assay on NCI-H522 lung, -2.08% (active). For the same compound, the growth in the assay on A549/ATCC NSCLC is 5.11% (active); in the assay with 786-0 renal, 20%; in the assay on MALME-3M melanoma, 32.8%; with MDA-MB-231 breast it was -1.21% (active); with RXF 393 renal it was 26.1%; in the assay with SF-268 CNS it was 64.8%. Further, the growth is -1.78% (active) in the assay with SF-295 CNS; 70.1% in the assay on SF-539 CNS; 57.1% in the assay with UACC-257 melanoma; 35.2% in the assay with M14 melanoma; 66.8% in the assay with HCT-15 colon.
